Source: PubChem
Rows were chosen to be rich in hits. Some 8% of all compounds tested hit in one or more screens of this group.
SW480 rereplic – inducers of DNA re-replication in SW480 colon cancer cells. 340,000 tested, 1.8% active. SW480 DNA re-replication, Hoechst DNA content imaging, 48 h. Potency, µM (titrated, usually from 46.1 µM), without a hit: at the top dose re-replication activation, actives largely listed as activators; note: % of control where 0% means no effect; nearly all actives have a fitted effect of over 55% in size
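Image-based DNA-content assay: after two days of treatment, nuclei were labelled with the DNA dye Hoechst and imaged, and hits were compounds raising the count of nuclei showing high fluorescence intensity.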
KB-3-1 cytotox – KB-3-1 parental cell cytotoxicity | 400,000 tested, 1.4% active | KB-3-1 viability, CellTiter-Glo ATP luminescence, 72 h | Potency, µM (highest dose often 46.1 µM), hits mostly cytotoxic; note: % is set by controls: 0 for no effect and ±100 for the full control effect; nearly all actives have a fitted effect of over 60% in size
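Luminescent ATP read-out (CellTiter-Glo) measures survival of drug-naive KB-3-1 cells after 72 h compound exposure at 37 °C. Titration series was screened from lowest to highest concentration, with DMSO vehicle plates as background controls.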
HT1080NT lethal – kills 2HG-producing HT-1080-NT fibrosarcoma cells. HT-1080-NT fibrosarcoma viability, CellTiter-Glo ATP luminescence, 48 h. Potency, µM (titrated, usually from 46.1 µM), without a hit: at the top dose activity, negative = less viability, most hits filed as cytotoxic. 360,000 tested, 1.6% active. AID 686970;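 note: NT is the 2HG producing partner of a matched IDH1 knockdown line; 0% = DMSO-treated cells and -100% = media-only wells without cells; nearly all actives have a fitted effect of over 55% in size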
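Read-out is CellTiter-Glo luminescence after 10 minutes at room temperature, following 48 hours' compound treatment of HT-1080-NT cells (750 cells/well, RPMI, 5% FBS, 37 degrees C).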
MCF10A rerep – DNA re-replication induction in MCF 10a cells; MCF 10A DNA re-replication, Hoechst nuclear intensity, 48 h; Potency, µM (titrated, usually from 46.1 µM), without a hit: top-dose activity, positive = re-replication, usual class: activators; 350,000 tested, 2.9% active; note: % of control where 0% means no effect; nearly all actives have a fitted effect of over 50% in size
HT1080 IDH1KD tx – toxicity to HT-1080 IDH1 knockdown cells (counter line); Potency, µM (titrated, usually from 46.1 µM), for inactives: at the highest dose activity, negative = toxicity, most hits filed as cytotoxic; HT-1080 IDH1 knockdown viability, ATP luminescence, 48 h; 360,000 tested, 2% active; AID 686971;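 note: 0% = DMSO wells and -100% = cell-free medium wells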
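Luminescent ATP read-out (CellTiter-Glo, 10 min at room temperature) after 48 h compound exposure at 37 °C gave viability of IDH1-knockdown HT-1080 cells. Activity was normalised to DMSO and cell-free wells, then fitted as concentration-response curves.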
KB-V1 MDR tox – KB-V1 MDR subline cytotoxicity. KB-V1 MDR cells viability, CellTiter-Glo, 72 h. Potency, µM (top dose mostly 46.1 µM), hits mostly cytotoxic. 400,000 tested, 3.4% active. AID 1347076; note: % is set by controls: 0 for no effect and ±100 for the full control effect; nearly all actives have a fitted effect of over 60% in size
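Cytotoxicity via CellTiter-Glo luminescence after 72 h compound exposure at 37 degrees C. Cells: drug-selected KB-V1 line, DMEM phenol-red free plus 10% FBS. Compounds tested at multiple concentrations; normalized data fitted to concentration-effect curves.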
Active calls of the source: *; i = inactive; ? = inconclusive; . = no result shown. Calls come from the whole dose curve; as a rule, active = well fitted curve in the direction sought with a large enough effect; inconclusive = small, poorly fitted or top-dose-only effect, or another doubt; inactive = no such curve, though single readings can be large; an effect the other way counts as inactive or inconclusive. Potency is the fitted concentration of half-maximal effect.

SMILES | SW480 rereplic | KB-3-1 cytotox | HT1080NT lethal | MCF10A rerep | HT1080 IDH1KD tx | KB-V1 MDR tox
COCCNC(=O)C1CCC(CNS(=O)(=O)c2cccc3nsnc23)CC1 (configuration not stated) | -15% | i | 21% | -1% | 6% | i
O=C(COC(=O)C1CCC1)Nc1cc(S(=O)(=O)N2CCCCC2)ccc1Cl | 1% | i | -2% | 0% | -2% | i
Cc1ccc(S(=O)(=O)N2CCN(C(C)C(=O)NCC(C)c3ccccc3)CC2)cc1 (configuration not stated) | 9% | i | 5% | 4% | 19% | i
COc1ccc(NS(=O)(=O)c2cc(NC(=O)c3ccc(=O)[nH]n3)ccc2C)cc1 | 18µM* | ? | 26µM* | ? | ? | ?
O=c1[nH][nH]c2cc([N+](=O)[O-])ccc12 | 9% | ? | 4.1µM* | ? | 15µM* | ?
CCOc1ccc(Nc2nc(N)c3ccccc3n2)cc1 | 18% | ? | 21µM* | ? | 18µM* | ?
Cc1ccccc1Nc1nc(N)c2ccccc2n1 | 1% | ? | ? | 0% | 16µM* | ?
CCN(CC(=O)Nc1ccc(OC)cc1)C(=O)Cc1coc2cc(C)c(C)cc12 | -1% | i | -1% | -1% | -7% | 16µM*
CCN(CC(=O)Nc1ccc(NC(C)=O)cc1)C(=O)COc1ccccc1-c1ccccc1 | -3% | i | -7% | -6% | -4% | i
O=C(NC1CC1)C1=C[C@@H](C2CCCCC2)C[C@@H](OCc2ccc(CO)cc2)O1 | 13% | i | -3% | -11% | -3% | i
Cc1csc(NC(=O)c2ccc(S(=O)(=O)N3CCCC3)cc2)n1 | 1% | i | -1% | 9% | 2% | i
CCC(=O)Nc1cc(ON=C(C)C)cc([N+](=O)[O-])c1 | -5% | i | -1% | -3% | 8% | i
COc1nc(SC)nc(Cl)c1Cc1ccc(OC(C)C)cc1 | 7% | i | 5% | 12% | 2% | i
O=C(NC(c1ccccc1)c1ccc2ccccc2n1)C1CCN(Cc2cccc(C(F)(F)F)c2)CC1 (configuration not stated) | . | ? | ? | . | 15µM* | ?
Cc1cc(C(=O)CN2C(=O)C(=O)N(Cc3ccco3)C2=O)c(C)n1CCc1ccc(F)cc1 | ? | 18µM* | ? | ? | ? | 15µM*
Cc1ccc2ccc(C(Nc3ccccc3)c3ccc(F)cc3)c(O)c2n1 (configuration not stated) | . | i | ? | . | ? | ?
COc1cccc(Cn2c3ccc(NC(=O)CCc4ccc(F)cc4)cc3c(=O)n2C)c1 | . | 4.1µM* | ? | . | 4.1µM* | ?
CC1CCN(CCNC(=O)C2CCCN(c3ncnc4c3nc3n4CCCCC3)C2)CC1 (configuration not stated) | -2% | i | 3% | 7% | 5% | i
Cc1ccc(OCC(=O)N(Cc2cccc(Cl)c2)C2CCS(=O)(=O)C2)cc1C (configuration not stated) | -1% | i | -2% | 0% | -15% | i
COc1cc2c(NC3CCN(C)CC3)nc(N3CCCCC3)nc2cc1OCCOCCN1CCCC1 | . | ? | . | . | . | i
COc1ccc(N=C2SCC(c3ccc(C)cc3)=NN2CCO)cc1 | -52% | i | -24% | -3% | ? | i
O=C1CCC/C1=C/Nc1cccc(F)c1 | 1% | i | 11% | -1% | 9% | i
N#Cc1c(C(F)(F)F)cc(-c2cccc(Cl)c2)[nH]c1=O | ? | i | ? | 16µM* | ? | i
O=C(CCc1ccccc1)NC(c1cccs1)c1cc(Cl)c2cccnc2c1O (configuration not stated) | ? | ? | ? | ? | ? | 2.1µM*
CCOC(=O)C(=Cc1ccc(Br)cc1)C(=O)OCC | 7.3µM* | ? | 21µM* | 1.6µM* | 6.5µM* | 16µM*
